Usually AC50 stands for the concentration at which the activity in the assay is half-maximal.

Calls of active or inactive are those of the source. How the source made its calls: active means hit-call score of the fitted dose curve at least 0.9, where 1 is the maximum; inactive means score below 0.9.

Experimental findings from PubChem BioAssay (EPA / NIEHS) are described below.

Read-out in experiment [1]: Interleukin-8 (IL8), CXCL8 (gene 3576)
Nature of the experiment: BSK_CASM3C_IL8: BioMAP Diversity Plus: CASM3C Assay for Interleukin-8 (IL8) Biomarker Activity (AID 2283042).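 Further: IL-8 protein level quantified by ELISA.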 The following applies: primary human coronary artery smooth muscle cells; actives raise or lower the signal.

Read-out in experiment [2]: Human Leukocyte Antigen - DR isotype (HLADR), HLA-DRA (gene 3122)
The experiment is described as follows: BSK_CASM3C_HLADR: BioMAP Diversity Plus: CASM3C Assay for Human Leukocyte Antigen - DR isotype (HLADR) Biomarker Activity (AID 2283043).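 Further: cell-surface HLA-DR protein level quantified by ELISA.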 The conditions noted are these: primary human coronary artery smooth muscle cells; actives raise or lower the signal.

Read-out in experiment [3]: Macrophage colony-stimulating factor (MCSF), CSF1 (gene 1435)
Nature of the experiment: BSK_CASM3C_MCSF: BioMAP Diversity Plus: CASM3C Assay for Macrophage colony-stimulating factor (MCSF) Biomarker Activity (AID 2283044).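 Further: M-CSF protein amount quantified by ELISA after 24 h exposure.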 The conditions noted are these: primary human coronary artery smooth muscle cells; actives raise or lower the signal.

Read-out in experiment [4]: Low-density lipoprotein receptor (LDLR), LDLR (gene 3949)
Nature of the experiment: BSK_CASM3C_LDLR: BioMAP Diversity Plus: CASM3C Assay for Low-density lipoprotein receptor (LDLR) Biomarker Activity (AID 2283045).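 Further: LDLR protein level on the cell surface quantified by ELISA.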 The following applies: primary human coronary artery smooth muscle cells; actives raise or lower the signal.

Read-out in experiment [5]: Monocyte Chemoattractant Protein-1 (MCP1), CCL2 (gene 6347)
Nature of the experiment: BSK_CASM3C_MCP1: BioMAP Diversity Plus: CASM3C Assay for Monocyte Chemoattractant Protein-1 (MCP1) Biomarker Activity (AID 2283046).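 Further: MCP-1 level quantified by ELISA 24 h after dosing.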 The conditions noted are these: primary human coronary artery smooth muscle cells; actives raise or lower the signal.

A short description of experiment [6]: BSK_CASM3C_Proliferation: Cell Proliferation Assessment in the BioMAP Diversity Plus: CASM3C Assay (AID 2283047).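 Further: sulforhodamine B total protein stain as relative cell number at 560 nm; sub-confluent cells exposed 48 h before staining; fitted both ways against DMSO so gain or loss of cell number.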 The conditions noted are these: primary human coronary artery smooth muscle cells.
Read-out in experiment [7]: Monokine induced gamma interferon (MIG), CXCL9 (gene 4283)
Nature of the experiment: BSK_CASM3C_MIG: BioMAP Diversity Plus: CASM3C Assay for Monokine induced gamma interferon (MIG) Biomarker Activity (AID 2283048).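 Further: MIG protein level measured by ELISA.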 The conditions noted are these: primary human coronary artery smooth muscle cells; actives raise or lower the signal.

Read-out in experiment [8]: serum amyloid A (SAA), SAA1 (gene 6288)
The experiment is described as follows: BSK_CASM3C_SAA: BioMAP Diversity Plus: CASM3C Assay for serum amyloid A (SAA) Biomarker Activity (AID 2283049).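 Further: SAA protein level quantified by ELISA.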 The conditions noted are these: primary human coronary artery smooth muscle cells; actives raise or lower the signal.

A short description of experiment [9]: BSK_CASM3C_SRB: Viability Assessment in the BioMAP Diversity Plus: CASM3C Assay (AID 2283050).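 Further: cells exposed to compound for 24 h.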 The following applies: primary human coronary artery smooth muscle cells.
Read-out in experiment [10]: Thrombomodulin, THBD (gene 7056)
The experiment is described as follows: BSK_CASM3C_Thrombomodulin: BioMAP Diversity Plus: CASM3C Assay for Thrombomodulin Biomarker Activity (AID 2283051).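 Further: thrombomodulin protein level measured by ELISA 24 h after dosing.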 The conditions noted are these: primary human coronary artery smooth muscle cells; actives raise or lower the signal.

Read-out in experiment [11]: Tissue Factor, F3 (gene 2152)
The experiment is described as follows: BSK_CASM3C_TissueFactor: BioMAP Diversity Plus: CASM3C Assay for Tissue Factor Biomarker Activity (AID 2283052).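 Further: cell surface tissue factor protein level read by ELISA.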 The conditions noted are these: primary human coronary artery smooth muscle cells; actives raise or lower the signal.

Read-out in experiment [12]: Interferon-gamma inducible Protein 10 (IP10), CXCL10 (gene 3627)
The experiment is described as follows: BSK_hDFCGF_IP10: BioMAP Diversity Plus: hDFCGF Assay for Interferon-gamma inducible Protein 10 (IP10) Biomarker Activity (AID 2283053). The following applies: primary human foreskin fibroblasts; actives raise or lower the signal. Put shortly:
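Primary human foreskin fibroblasts exposed to chemicals for 24 h. IP-10 measured by ELISA; changes fitted bidirectionally against DMSO baseline.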

Read-out in experiment [13]: Urokinase-type plasminogen activator receptor (uPAR), PLAUR (gene 5329)
Nature of the experiment: BSK_CASM3C_uPAR: BioMAP Diversity Plus: CASM3C Assay for Urokinase-type plasminogen activator receptor (uPAR) Biomarker Activity (AID 2283054).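 Further: cell-surface uPAR protein level quantified by ELISA.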 The following applies: primary human coronary artery smooth muscle cells; actives raise or lower the signal.

Read-out in experiment [14]: Vascular cell adhesion molecule 1 (VCAM1), VCAM1 (gene 7412)
Nature of the experiment: BSK_CASM3C_VCAM1: BioMAP Diversity Plus: CASM3C Assay for Vascular cell adhesion molecule 1 (VCAM1) Biomarker Activity (AID 2283055).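 Further: VCAM-1 protein level quantified by ELISA on the cells.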 The following applies: primary human coronary artery smooth muscle cells; actives raise or lower the signal.

Read-out in experiment [15]: Collagen III, COL3A1 (gene 1281)
Nature of the experiment: BSK_hDFCGF_CollagenIII: BioMAP Diversity Plus: hDFCGF Assay for Collagen III Biomarker Activity (AID 2283056). The following applies: primary human foreskin fibroblasts; actives raise or lower the signal. In short, it runs like this:
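hDFCGF primary human dermal fibroblasts; 24 h chemical exposure; collagen III by ELISA; bidirectional curve fit vs DMSO baseline (gain or loss of signal).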

Read-out in experiment [16]: Epidermal growth factor receptor (EGFR), EGFR (gene 1956)
Nature of the experiment: BSK_hDFCGF_EGFR: BioMAP Diversity Plus: hDFCGF Assay for Epidermal growth factor receptor (EGFR) Biomarker Activity (AID 2283057). The conditions noted are these: primary human foreskin fibroblasts; actives raise or lower the signal. In short, it runs like this:
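Primary human foreskin fibroblasts (hDFCGF system), sampled 24 h after dosing; EGFR quantified by ELISA. Bidirectional fit relative to DMSO baseline; SRB total-protein staining in parallel cultures for cytotoxicity.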

Read-out in experiment [17]: Interleukin-8 (IL8), CXCL8 (gene 3576)
The experiment is described as follows: BSK_hDFCGF_IL8: BioMAP Diversity Plus: hDFCGF Assay for Interleukin-8 (IL8) Biomarker Activity (AID 2283058). The following applies: primary human foreskin fibroblasts; actives raise or lower the signal. Put shortly: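 ELISA read-out of IL-8 from primary human foreskin fibroblast cultures taken 24 h after dosing; values are bidirectional fits relative to DMSO vehicle.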

The nature of experiment [18]: BSK_hDFCGF_Proliferation: Cell Proliferation Assessment in the BioMAP Diversity Plus: hDFCGF Assay (AID 2283059).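 Further: curves fitted for both rise and fall of signal versus DMSO baseline.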 The following applies: primary human foreskin fibroblasts. Put shortly:
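Sub-confluent human foreskin fibroblast cultures receive test chemical […]. Relative cell number is quantified by sulforhodamine B staining (0.1%, after 10% TCA fixation) at 560 nm, with bidirectional fitting referenced to DMSO.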

Read-out in experiment [19]: Macrophage colony-stimulating factor (MCSF), CSF1 (gene 1435)
The experiment is described as follows: BSK_hDFCGF_MCSF: BioMAP Diversity Plus: hDFCGF Assay for Macrophage colony-stimulating factor (MCSF) Biomarker Activity (AID 2283060). The following applies: primary human foreskin fibroblasts; actives raise or lower the signal. In short, it runs like this: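 ELISA read-out of M-CSF in human dermal foreskin fibroblast cultures, 24 h after chemical dosing; gain or loss of signal fitted bidirectionally relative to DMSO baseline.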

Experiment [20] is described as follows: BSK_hDFCGF_SRB: Viability Assessment in the BioMAP Diversity Plus: hDFCGF Assay (AID 2283061).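 Further: cells exposed to compound for 24 h before the read.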 The following applies: primary human foreskin fibroblasts. In short, it runs like this:
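Primary human foreskin fibroblasts; 24 h post-dose; fixed 10% TCA, stained 0.1% SRB, A560 read; total protein as overt cytotoxicity measure; curves fit bidirectionally vs DMSO control.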

`O=[N+]([O-])c1ccc(O)cc1`: the outcome in experiment [1], in [2], in experiment [3], in experiment [4], in experiment [5] and in experiment [6] was inactive. Further, the result in [7], in experiment [8], in [9], in experiment [10], in experiment [11] and in experiment [12] was inactive. Further, the outcome in experiment [13], in [14], in experiment [15], in experiment [16], in experiment [17] and in experiment [18] was inactive. Further, the outcome in experiment [19] and in experiment [20] was inactive.
Take `O=C(OCCOCCOC(=O)c1ccccc1)c1ccccc1`: the outcome in experiment [1], in [2], in [3], in experiment [4], in experiment [5] and in [6] was inactive. Moreover, the result in experiment [7], in experiment [8], in [9], in experiment [10], in experiment [11] and in experiment [12] was inactive. The outcome in [13], in experiment [14], in experiment [15], in experiment [16], in [17] and in experiment [18] was inactive. Further, the result in experiment [19] and in experiment [20] was inactive.
In the case of `CCCCCCC(=O)O`, the outcome in experiment [1], in [2], in experiment [3], in experiment [4], in [5] and in experiment [6] was inactive. For the same molecule, the outcome in [7], in [8], in experiment [9], in [10], in experiment [11] and in experiment [12] was inactive. Besides, the outcome in experiment [13], in [14], in experiment [15], in experiment [16], in experiment [17] and in experiment [18] was inactive. Further, the outcome in experiment [19] and in [20] was inactive.
Turning to `CCCCC(CC)COC(=O)CCCCC(=O)OCc1ccccc1` (stereo not drawn), the outcome in experiment [1], in [2], in experiment [3], in experiment [4], in [5] and in experiment [6] was inactive. Moreover, the result in experiment [7], in [8], in experiment [9], in [10], in experiment [11] and in experiment [12] was inactive. Moreover, the outcome in [13], in [14], in [15], in [16], in experiment [17] and in experiment [18] was inactive. In addition, the result in experiment [19] and in experiment [20] was inactive.
Consider `ClC1=C(Cl)C(Cl)(Cl)C(Cl)=C1Cl`, for which the AC50 in [1] was 9.09 µM (active); in experiment [2] it was 4.27 µM (active); in experiment [3], 6.59 µM (active); in experiment [4], 5.87 µM (active); in [5], 7.68 µM (active); in [6], 2.76 µM (active). Besides, the AC50 in experiment [7] was 7.3 µM (active); in experiment [8], 6.33 µM (active); in experiment [9], 7.64 µM (active); in [11] it was 1.92 µM (active); in experiment [12], 9.62 µM (active); in [13], 6.99 µM (active). Besides, the AC50 in experiment [14] is 5.1 µM (active); in [15] it was 14 µM (active); in experiment [18] it was 4.2 µM (active); in experiment [19] it was 9.09 µM (active). Also, the result in experiment [10] and in experiment [16] was inactive.
